Screening data deposited in PubChem BioAssay by Buhrlage Lab, Dana-Farber Cancer Institute and Novartis Institutes for BioMedical Research (Cambridge, Mass).
UCHL1 block – inhibitors of human UCHL1 deubiquitinase. inhibition, % at 20 µM. purified UCHL1, Ub-rhodamine cleavage fluorescence. AID 1645859, 2021. Ubiquitin carboxyl-terminal hydrolase isozyme L1 (Homo sapiens), P09936. actives 0.2% (n = 47,000)
Target sequence (P09936 whole entry, looked up): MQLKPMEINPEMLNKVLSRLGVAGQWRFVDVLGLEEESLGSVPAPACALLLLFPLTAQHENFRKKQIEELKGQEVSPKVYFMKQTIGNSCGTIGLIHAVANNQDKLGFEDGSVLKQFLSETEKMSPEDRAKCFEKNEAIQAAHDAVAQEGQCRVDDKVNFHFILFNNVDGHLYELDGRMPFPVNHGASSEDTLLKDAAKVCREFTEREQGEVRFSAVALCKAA
USP7 block – inhibitors of human USP7 deubiquitinase. Ubiquitin carboxyl-terminal hydrolase 7 (Homo sapiens), Q93009. purified USP7, Ub-rhodamine cleavage fluorescence. inhibition, % at 20 µM. actives 0.3% (n = 47,000). AID 1645854, 2021
USP10 inh – inhibitors of human USP10 deubiquitinase; Ubiquitin carboxyl-terminal hydrolase 10 (Homo sapiens), Q14694; purified USP10, Ub-rhodamine fluorescence, 60 min; inhibition, % at 20 µM; actives 1.1% (n = 47,000); AID 1645856, 2021
USP8 block – inhibitors of human USP8 deubiquitinase; Ubiquitin carboxyl-terminal hydrolase 8 (Homo sapiens), P40818; purified USP8, Ub-rhodamine cleavage fluorescence, 30 min; inhibition, % at 20 µM; actives 4.2% (n = 47,000)
* marks the source's active call; other numbers are inactive results. Sampled rows, rich in hits. Any-hit rate of the full collection: about 4.6%. Rule as the data show it: active = inhibition above about 30%; inactive = the rest.

For COc1cncc(-c2cnc3sc(NCC4CCOCC4)nn23)c1 the results were UCHL1 block 0, USP7 block 1, USP10 inh 5 and USP8 block 0.
Screening O=C(O)c1nn(Cc2cc(F)cc3c2OC(c2ccccc2)OC3)c(=O)c2ccccc12 (stereo not drawn) returned UCHL1 block -2, USP7 block -23, USP10 inh -7 and USP8 block 12.
Screening CSc1nc(NCCN2CCOCC2)c2c3c(sc2n1)CN(C)CC3 returned UCHL1 block -6, USP7 block -14, USP10 inh -7 and USP8 block -57.
`COc1cc(NC(=O)Cn2c(=O)n(-c3ccc(CC(=O)NCc4ccco4)cc3)c(=O)c3ccccc32)cc(OC)c1` gave UCHL1 block 0, USP7 block 4, USP10 inh 23 and USP8 block 22.
`O=C(Nc1ccccc1F)c1ccc2noc(-c3ccccc3)c2c1` gave UCHL1 block 0, USP7 block 0, USP10 inh -1 and USP8 block -135.
Screening COc1ccc2c(C)c(CC(=O)N[C@@H](Cc3c[nH]c4ccc(O)cc34)C(=O)O)c(=O)oc2c1C returned UCHL1 block 3, USP7 block 1, USP10 inh 7 and USP8 block 45*.
For Cc1ccc(NC(=O)C2=NOC3(CCNC3)C2)cc1 (stereo not drawn) the results were UCHL1 block 1, USP7 block 4, USP10 inh 0 and USP8 block -15.
O=C(CCC(=O)c1ccc(F)cc1)Nc1cccc(S(=O)(=O)Nc2cccc(Cl)c2)c1 was read as UCHL1 block 6, USP7 block -9, USP10 inh 32* and USP8 block -20.
For O=C(CNS(=O)(=O)c1ccc(F)cc1)N1CCCC(c2nnc3ccccn23)C1 (stereo not drawn) the results were UCHL1 block 7, USP7 block -75, USP10 inh -4 and USP8 block 57*.
O=S(=O)(Nc1cc(S(=O)(=O)N2CCCCC2)ccc1O)c1ccc2c(c1)OCCCO2 was read as UCHL1 block 2, USP7 block 3, USP10 inh 7 and USP8 block 83*.
Screening Cc1ccc(NC(=O)Cc2nnc3c(-c4nc(C5CC5)no4)cccn23)cc1F returned UCHL1 block 31*, USP7 block 53*, USP10 inh 54* and USP8 block 93*.
For CC(C)CCNC(=O)c1ccc2c(=O)n(C3CCCC3)c(=O)[nH]c2c1 the results were UCHL1 block 0, USP7 block 12, USP10 inh 9 and USP8 block 34*.
`O=C(COC(=O)c1ccc(Cl)s1)c1ccc2[nH]c(=O)[nH]c2c1` gave UCHL1 block 4, USP7 block 8, USP10 inh 11 and USP8 block 32*.
Screening COc1ccc(S(=O)(=O)N2CCN(C(=O)c3ccco3)CC2)c2ccccc12 returned UCHL1 block -1, USP7 block -1, USP10 inh 0 and USP8 block 0.
Cc1ccc(-c2nn(C(C)(C)C)c3ncnc(NS(=O)(=O)c4ccc(Cl)cc4)c23)cc1 was read as UCHL1 block 9, USP7 block 17, USP10 inh 42* and USP8 block 18.
Screening O=S1(=O)Cc2cnc(NCC3CC3)nc2[C@H]2CN(Cc3ccccc3)C[C@H]21 returned UCHL1 block -9, USP7 block -15, USP10 inh -5 and USP8 block -14.
For Cc1ccccc1NC(=O)Cn1c(C)nc2c(c1=O)CCN(Cc1ccccc1)C2 the results were UCHL1 block -1, USP7 block -3, USP10 inh -14 and USP8 block 49*.
CC(=O)N1CC(C(=O)NCc2ccc3c(c2)OCO3)C1 was read as UCHL1 block 2, USP7 block 3, USP10 inh 6 and USP8 block -16.
`Cc1ccc(-c2nccn3cc(C(=O)N4CCCN(c5ncccn5)CC4)nc23)cc1` gave UCHL1 block 1, USP7 block 1, USP10 inh -3 and USP8 block 3.
For COc1ccc(OC)c(NC(=O)CS(=O)(=O)c2cn(CC(=O)N3CCC(C)CC3)c3ccccc23)c1 the results were UCHL1 block -3, USP7 block -7, USP10 inh -7 and USP8 block 32*.
For O=C(NCC(=O)N1CCc2[nH]c3ccccc3c2C1)c1ccc(F)cc1 the results were UCHL1 block -20, USP7 block -22, USP10 inh -3 and USP8 block -14.
`COCCN1CCCC12CCN(C(=O)c1cccc(F)c1)CC2` gave UCHL1 block -3, USP7 block -1, USP10 inh 3 and USP8 block -137.
